Measurements published in PubChem BioAssay AID720517 (National Center for Advancing Translational Sciences (NCATS), 2013).
Results filed as inconclusive are left out. Active and inactive are the calls of the source. The call rests on the fitted dose curve; in most records, active means well fitted activation curve with a large enough effect; inconclusive means small, poorly fitted or top-dose-only effect; inactive means flat fitted curve, though single readings scatter.

Experiment: qHTS for Inhibitors of Cell Surface uPA Generation: FP59 Counterscreen for Cherry-picked Compounds; further: 0% is about no effect
Conditions: FP59 anthrax toxin cytotoxicity counterscreen, cells; series mostly up to 115 µM; activity (protection from FP59): at the top concentration

| Compound | activity (protection from FP59) |
| --- | --- |
| COc1ccc(/C(N)=N/OC(=O)Cc2ccccc2OC)cc1 | -1.48% (inactive) |
| Cc1cc(C)n(CCCNC(=O)c2ccc(C)o2)n1 | -1.64% (inactive) |
| O=C(NNC(=O)c1ccc2ccccc2c1)Nc1ccc(F)cc1 | -1.26% (inactive) |
| CC1(C)C([N+](=O)[O-])C(c2ccc(F)cc2)NC(c2ccc(F)cc2)C1[N+](=O)[O-] (configuration not stated) | 2.83% (inactive) |
| Cc1cc(C)cc(NC(=O)C(OC(=O)c2ccc(O)cc2)c2ccccc2)c1 (configuration not stated) | 5.79% (inactive) |
| O=C(O)CNS(=O)(=O)c1ccc2c(c1)Cc1cc(S(=O)(=O)NCC(=O)O)ccc1-2 | -1.23% (inactive) |
| Cc1nnc2ccc(-c3ccc(NS(=O)(=O)c4ccc(Cl)s4)cc3)nn12 | -1.35% (inactive) |
| COc1cc(NC(=O)CSc2nnc3ccc(-c4ccncc4)nn23)cc(OC)c1 | -1.37% (inactive) |
| Cc1cc(=O)[nH]c(=S)[nH]1 | -1.48% (inactive) |
| NC(=O)c1ccccc1NC(=O)CC12CC3CC(CC(C3)C1)C2 | -1.32% (inactive) |
| Fc1ccc(N2CCN(c3nc(CN4CCOCC4)nc4scc(-c5ccccc5)c34)CC2)cc1 | 0.176% (inactive) |
| C=CCn1c(SCc2ccc(C(=O)NCCO)cc2)nc2ccccc2c1=O | -1.12% (inactive) |
| COc1ccc(-c2cc(-c3ccccc3)nc3ncnn23)cc1 | -1.42% (inactive) |
| COc1ccc(OC)c(S(=O)(=O)N2CCN(Cc3ccccc3)CC2)c1 | -1.16% (inactive) |
| CN(C)S(=O)(=O)c1cccc(C(=O)OCC(=O)NCc2ccc3c(c2)OCO3)c1 | -1.44% (inactive) |
| CC1=C(C(=O)OCc2ccccc2)C(c2cccc([N+](=O)[O-])c2)NC(=O)N1 (configuration not stated) | -0.959% (inactive) |
| Cc1ccc(N2C(=O)CC(N3CCN/C3=C3\CC/C(=C\c4ccccc4)C3=O)C2=O)cc1 (configuration not stated) | -1.33% (inactive) |
